48 molecules from PubChem BioAssay AID2685 (National Center for Advancing Translational Sciences (NCATS), 2010) can be followed below.

Out of some 320,000 compounds screened, about 2,100 (0.66%) were called active. Not shown: some 53% with an inconclusive outcome. Calls follow the shape of the dose curve; as a rule, active = well fitted inhibition curve with a large enough effect in the signal ratio, with a control signal flat (not every such curve was filed as active); inconclusive = small, poorly fitted or top-dose-only effect, or effect the other way, or a change in a side signal; inactive = flat fitted curve, though single readings scatter; the % refers to the signal ratio. Shown is part of a subset that was picked to be rich in actives.
Potency is read from the fitted curve at half-maximal effect.

This assay can be described thus: qHTS Assay for Lipid Storage Modulators in Drosophila S3 Cells.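 As to cell number change: cells counted by Cell Tracker Red CMTPX staining in the red channel.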 As to lipid storage change, negative = inhibition: % is scaled to controls: 0 for no effect and ±100 for the full control effect. To be noted: BODIPY lipid droplet fluorescence, 18-24 h, cells fed with added oleic acid; cell number change: measured here: cell count max response; series mostly up to 46.1 µM; lipid storage change, negative = inhibition: at the top concentration. The method, boiled down: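 Drosophila S3 cells loaded with oleic acid (400 uM, as added) and compounds at several concentrations; lipid droplets imaged by 488-nm laser-scanning cytometry, 500–530 nm intensity and object ratio to cell channel. Percent activity normalized to 20 uM Triacsin C.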
Take `CCCCCN(C(=O)CN1CCC(Cc2ccccc2)CC1)c1c(N)n(CCCC)c(=O)[nH]c1=O`: the “lipid storage change, negative = inhibition” value is 11.8% (inactive) and the cell number change is 27.6%. For `CCCOc1ccc(/C=C/C(=O)N2CCN(c3ccccn3)CC2)cc1`, in that order: 19.3% (inactive) and -20.8%.

In the case of `OCCN(Cc1ccccc1)Cc1ccccc1F`, the “lipid storage change, negative = inhibition” value was -8.72% (inactive) and the cell number change is -24.2%. For `Fc1ccccc1CNc1ccc(Cl)cc1`, in that order: 12.9% (inactive) and -4.41%. `CCCCN1C(=O)/C(=C/C=C2/CC(C)(C)CN2C)SC1=S`: the Potency was 9.2 µM (active) and the cell number change was 0.528%. On to `OC(COc1ccc(OCC(O)CN2CCCCCC2)cc1)CN1CCCCCC1` (stereo not drawn), for which the “lipid storage change, negative = inhibition” value was 13.9% (inactive) and the cell number change is -8.16%. As for `CN1C(=O)/C(=C/c2cc(C(C)(C)C)c(O)c(C(C)(C)C)c2)NC1=S`, the call was inactive. As to `COc1ccc(S(=O)(=O)NC2CC(=O)N(c3ccc(C)c(C)c3)C2)cc1C` (stereo not drawn), the molecule was classed as inactive.

With `O=C(COc1ccc([N+](=O)[O-])cc1)Nc1ccc(N2CCN(C(=O)c3ccco3)CC2)cc1`, the Potency is 2.06 µM (active) and the cell number change is -6.49%. Turning to `CC(/C=C/c1ccccc1)=N/NC(=O)c1cnccn1`, the “lipid storage change, negative = inhibition” value was 8.89% (inactive) and the cell number change worked out at 9.37%. For `O=C1c2ccccc2C(=O)C1c1ccc(Cl)cc1`, in that order: -1.63% (inactive) and -2.4%. For `O=C(CNC(=O)c1ccco1)Nc1ccncc1`, the molecule was called inactive.

Turning to `COc1ccc(Cc2noc(CN3CCCN(Cc4ccc(F)cc4)CC3)n2)cc1OC`, the “lipid storage change, negative = inhibition” value was 1.97% (inactive) and the cell number change was -12.5%. For `Cc1ccc(S(=O)(=O)N2CCC(=O)N(CCOCc3ccccc3C)CC2)cc1`, in that order: 27.7% (inactive) and -1.04%. The corresponding values for `CCCCn1c(=O)[nH]c(=O)c2c1nc(-c1cc(Br)c(OCC)c(OC)c1)n2C` are -29.7% (inactive) and 15%. `COc1ccc(CCN(Cc2cc3ccc(C)cc3[nH]c2=O)C(C)=O)cc1OC`: the “lipid storage change, negative = inhibition” value was 19.7% (inactive). As to `COc1c(Cl)cnn(-c2ccccc2)c1=O`, the “lipid storage change, negative = inhibition” value is 5.58% (inactive) and the cell number change is -2.85%. For the molecule `Cc1cc2oc(C(=O)N3CCN(CCc4ccccn4)CC3)c(C)c2cc1C`, the outcome was inactive.

With `O=C(CCc1c[nH]c2ccccc12)OCc1cccc([N+](=O)[O-])c1`, the Potency was 5.8 µM (active) and the cell number change is 0.451%. As for `COC(=O)c1sccc1NC(=O)CC1C(=O)NCCN1C(=O)c1c(F)cccc1Cl` (stereo not drawn), the “lipid storage change, negative = inhibition” value was 4.81% (inactive) and the cell number change is 12.2%. The corresponding values for `CN=C1S/C(=C\c2ccc(N3CCCC3)c(F)c2)C(=O)N1C` are 4.4% [at 9.22 µM] (inactive) and 2.34%. Turning to `CCN(CC)CC(=O)Nc1cccc2c1C(=O)c1ccccc1C2=O`, the “lipid storage change, negative = inhibition” value is 2.18% (inactive) and the cell number change turned out to be 7.09%. As for `CCN(CC)c1ccc(/C=C2\CCC(/C=C(\C#N)C(=O)Nc3ccccc3F)=C2N2CCOCC2)cc1`, the Potency is 0.58 µM (active) and the cell number change was 1.95%. On to `O=C(COC(=O)c1ccccn1)Nc1cccc(Cl)c1Cl`, for which the “lipid storage change, negative = inhibition” value was 10.9% (inactive) and the cell number change is -0.814%. For `COc1ccccc1N(C)S(=O)(=O)c1ccc(C(=O)O)cc1`, in that order: -19.5% (inactive) and -4.33%. For the molecule `CCOc1ccc2nc(CN3CCN(Cc4ccsc4)C(CCO)C3)ccc2c1` (stereo not drawn), the “lipid storage change, negative = inhibition” value is -13.8% (inactive) and the cell number change was 3.37%. As to `CCC1CN(C(=O)N2CCC(C(=O)NCc3ccc(C)o3)CC2)c2ccccc2O1` (stereo not drawn), the result was inactive. For the molecule `CSc1ccccc1OCc1cc(C(=O)N(C)Cc2cc(C)[nH]n2)no1`, the “lipid storage change, negative = inhibition” value is -12.2% (inactive) and the cell number change is -1.8%. In the case of `Cc1ccc(/C=C(\C#N)C(=O)NCc2ccco2)o1`, the “lipid storage change, negative = inhibition” value was 4.22% (inactive).

With `COc1ccc(-n2c(O)c(/C=N/NS(=O)(=O)c3cccc([N+](=O)[O-])c3)c3ccccc3c2=O)cc1OC`, the Potency is 16.4 µM (active) and the cell number change is -20.8%. As to `CCCn1cc2c(c1-c1ccc(C)cc1)c(=O)n(C)c(=O)n2C`, the “lipid storage change, negative = inhibition” value is -9.64% (inactive) and the cell number change was 4.81%. For `CCCC(O)(CCC)C(=O)NN(C(=O)OC)c1ccccc1`, in that order: 7.85% (inactive) and 12.3%.

Consider `CC(=O)NNC(=O)CCn1c2c(c3ccccc31)CCCC2`, for which the “lipid storage change, negative = inhibition” value is -7.9% (inactive) and the cell number change was 1.32%. On to `CN1CCCN(C(=O)c2c(F)cccc2Cl)CC1`, for which the Potency was 1.64 µM (active) and the cell number change is -3.31%.

Turning to `CCN(CC)c1ccc(/C=N/NC(=S)NC)c(O)c1`, the “lipid storage change, negative = inhibition” value is -4.58% (inactive) and the cell number change turned out to be 2.22%.

As for `COc1ccc(NC(=O)C2=CC(c3ccco3)=NS(=O)(=O)N2C)cc1`, the call was inactive and the cell number change is 15%. For `CCCN1CCN(C(=O)c2nn(-c3ccc(OC)cc3)c(=O)c3c2c2ccccc2n3C)CC1`, in that order: “inactive” and -5.33%. For `Cc1nc2ccccc2c(=O)n1/N=C/c1ccccc1O`, in that order: “inactive” and 14.5%. In the case of `CCC(O)(CC)C(=O)NN(C(=O)CCl)c1ccccc1`, the Potency is 20.6 µM (active) and the cell number change is -5.65%. As for `CCOC(=O)C1CCN(c2cc3c(cc2NC(=O)c2ccccc2)n(C)c(=O)n3C)CC1`, the Potency was 3.66 µM (active). In the case of `COc1ccc(NC2=NC3(CCCCC3)N=C(N)N2)cc1`, the molecule was called inactive and the cell number change was -9.76%.

Consider `O=C(CCCCCNC(=O)c1ccccc1)N/N=C/c1ccc(O)cc1O`, for which the “lipid storage change, negative = inhibition” value was -5.27% (inactive) and the cell number change came out at 1.3%. `C=CCn1c(=O)c(C(=O)Nc2ccccc2C)c(O)c2ccccc21`: the Potency was 18.4 µM (active) and the cell number change was -12.3%. For the molecule `CCCC(=O)Nc1nc(C(=O)OCC)cs1`, the “lipid storage change, negative = inhibition” value is -10.7% (inactive) and the cell number change is -4.4%. On to `O=C(N[C@@H](CO)C(=O)NCc1ccccc1)c1ccc(C(F)(F)F)cc1`, for which the “lipid storage change, negative = inhibition” value was 5.11% (inactive) and the cell number change stood at 23.3%. The corresponding values for `CN(C)C(=O)N1CCCC(C(=O)NCc2ccccc2)C1` (stereo not drawn) are -5.36% (inactive) and -23.4%. On to `O=C(COc1ccccc1)N1CCNC1=O`, for which the Potency is 11.6 µM (active) and the cell number change was determined as -10.9%. Take `CCn1nc(NS(=O)(=O)c2ccc(F)cc2)c2cc3cccc(C)c3nc21`: the molecule was classed as inactive and the cell number change is -26.3%.
